From PubChem BioAssay
HPGD inh: qHTS Assay for Inhibitors of HPGD (15-Hydroxyprostaglandin Dehydrogenase); 15-hydroxyprostaglandin dehydrogenase [NAD(+)] (Homo sapiens), P15428; purified HPGD, NADH fluorescence kinetic, PGE2 substrate; Potency, µM, for the others: at the top dose activity change, negative = inhibition, hits mostly inhibitors; 150,000 compounds, 4.3% hits; AID 894, 2007; note: potency is the fitted concentration of half-maximal effect
Target sequence (P15428 whole entry, looked up): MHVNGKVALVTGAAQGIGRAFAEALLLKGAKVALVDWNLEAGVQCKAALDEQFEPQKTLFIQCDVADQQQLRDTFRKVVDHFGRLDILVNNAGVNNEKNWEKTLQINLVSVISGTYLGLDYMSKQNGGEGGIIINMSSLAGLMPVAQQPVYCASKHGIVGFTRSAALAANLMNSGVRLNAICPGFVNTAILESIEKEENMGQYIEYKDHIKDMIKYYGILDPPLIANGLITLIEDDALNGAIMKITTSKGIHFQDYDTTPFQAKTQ
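20 nM HPGD preincubated 15 min at room temperature with compound in 50 mM Tris-HCl pH 8, 0.01% Tween 20. Started with 1 mM NAD+ and 30 uM prostaglandin E2; NADH fluorescence (360/450 nm) read 5 times over 30-s intervals, last minus first.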
JMJD2E inh: qHTS Assay for Inhibitors of Human Jumonji Domain Containing 2E (JMJD2E) | Lysine-specific demethylase 4E (Homo sapiens), B2RXH2 | JMJD2E catalytic domain, FDH-coupled NADH fluorescence (FDH is formaldehyde dehydrogenase) | Potency, µM (doses to about 57.1 µM), for inactives: top-dose activity change, negative = inhibition, hits mostly inhibitors | 230,000 compounds, 1.6% hits | AID 2147, 2009;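 note: potency is the fitted concentration of half-maximal effect; 0% = wells with enzyme and -100% = buffer wells without enzyme; nearly all actives have a fitted effect of over 50% in size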
Target sequence (B2RXH2 1-337 limits assumed): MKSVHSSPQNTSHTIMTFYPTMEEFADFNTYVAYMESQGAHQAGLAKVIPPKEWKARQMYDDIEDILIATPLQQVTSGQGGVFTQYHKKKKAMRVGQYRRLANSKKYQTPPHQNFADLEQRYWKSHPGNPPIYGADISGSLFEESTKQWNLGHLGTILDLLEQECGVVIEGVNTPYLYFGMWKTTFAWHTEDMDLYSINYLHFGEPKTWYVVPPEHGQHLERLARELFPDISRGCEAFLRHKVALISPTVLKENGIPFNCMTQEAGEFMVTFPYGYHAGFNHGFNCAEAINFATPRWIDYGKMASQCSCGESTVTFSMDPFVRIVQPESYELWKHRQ
ALDH1A1 block: qHTS Assay for Inhibitors of Aldehyde Dehydrogenase 1 (ALDH1A1) | Purified ALDH1A1, NADH fluorescence, propionaldehyde substrate | Potency, µM (top dose mostly 75.3 µM), for inactives: top-dose activity, negative = inhibition, most hits filed as inhibitors | Aldehyde dehydrogenase 1A1 (Homo sapiens), P00352 | 220,000 compounds, 7.3% hits;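 note: potency is the fitted concentration of half-maximal effect; plate controls were no enzyme wells and a reference inhibitor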
PNC assembly inh: High Content Assay for Compounds that inhibit the Assembly of the Perinucleolar Compartment. activity change (PNC), negative = inhibition, % at 10 µM. 140,000 compounds, 3.1% hits. AID 2417, 2010. PC3M PTB-GFP, PNC prevalence imaging, 16 h; hits give low values;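 active = readout at or below -70, meaning at least 70% loss of cells showing the perinucleolar compartment, a nuclear body marking cancer cells; inconclusive = readout between -30 and a set limit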;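 note: plate controls were DMSO wells for no effect and camptothecin positive control wells for full effect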
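PC3M cells stably expressing PTB-GFP, 750–1000 cells/well, treated 16 h at 37 °C with compound (23 nl of library stock), in duplicate. After paraformaldehyde fixation and Hoechst stain, imaged at 20x; PNC prevalence scored by image analysis.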
* = called active by the depositor; u = inconclusive; x = not tested or not shown; [ ] = remark or other dose. The list is not random: actives were taken first. Their share in the collection is about 11%. Unless noted, calls come from the whole dose curve; as a rule, active = well fitted inhibition curve with a large enough effect (not every such curve was filed as active); inconclusive = small, poorly fitted or top-dose-only effect, or another doubt; inactive = no such curve, though single readings can be large or run the other way. Unless noted, % is set by controls: 0 for no effect and ±100 for the full control effect.

SMILES	HPGD inh	JMJD2E inh	ALDH1A1 block	PNC assembly inh
CCn1ccc(C(=O)Nc2ccccc2SC)n1	x	1%	-9%	x
Cn1c(=O)c2c(ncn2CC(O)CNc2ccc(F)cc2)n(C)c1=O (centres undefined)	x	-5%	2%	x
N[C@@H](CO)C(=O)NNCc1ccc(O)c(O)c1O	-2%	7.9µM*	u	x
Cc1ccn2c(/C=N/OCc3ccc(F)cc3)c(-c3ccc(Cl)cc3)nc2c1	x	-30%	22µM*	-19
OC[C@H]1O[C@@H]2O[C@H]3[C@H](O)[C@@H](O)[C@@H](O[C@H]4[C@H](O)[C@@H](O)[C@@H](O[C@H]5[C@H](O)[C@@H](O)[C@@H](O[C@H]6[C@H](O)[C@@H](O)[C@@H](O[C@H]7[C@H](O)[C@@H](O)[C@@H](O[C@H]1[C@H](O)[C@H]2O)O[C@@H]7CO)O[C@@H]6CO)O[C@@H]5CO)O[C@@H]4CO)O[C@@H]3CO	3%	x	u	x
COc1ccc(CCNC(=O)c2cnn(-c3ccc(C)c(C)c3)c2NC(=O)c2ccco2)cc1OC	-3%	1%	-10%	-11
Cc1ccc(NC(=O)c2sc(=S)n(-c3cc(C)ccc3F)c2N)cc1	x	-13%	13µM*	x
COc1ccc2c(C)cc(SC3CCOC3=O)nc2c1 (centres undefined)	x	5%	-15%	x
COC(=O)CC1C(C)(C)C(=O)C2CC3C4=CC(=O)OC(c5ccoc5)[C@]4(C)CCC3[C@@]1(C)C2=O (some centres undefined)	-5%	-1%	-2%	x
NC(=O)/C=C\C(=O)Nc1cccc(C(F)(F)F)c1	-26%	1%	2.8µM*	16
O=c1[nH]c(NCCO)nc2c1C1(CCCC1)Cc1ccccc1-2	u	u	u	93
CCCCNC(=O)c1onc(CSc2ccccc2CC)c1C(=O)O	-28%	-6%	9%	-109*
COc1cc(NC(=O)c2cccs2)c(C(=O)OCC(=O)NC(=O)NC(C)(C)C)cc1OC	-28%	-3%	-6%	-98*
CC(=O)c1c(C)[nH]c(C(=O)NCc2ccccn2)c1C	-6%	0%	3%	23
Cc1ccc2nc(SCC(=O)N(CC(C)C)c3c(N)n(Cc4ccccc4)c(=O)[nH]c3=O)[nH]c2c1	x	-1%	15%	x
Cc1ccc(NC(=S)NC(=O)c2ccc(F)cc2)cc1S(=O)(=O)Nc1ccccc1Cl	-10%	-3%	13µM*	0
COc1ccc(CN(C(=O)Cc2c[nH]c3ccccc23)C(C(=O)NC2CCCCC2)c2ccc(C)o2)cc1 (centres undefined)	-18%	-2%	6.3µM*	u
O=C(C1CCC(CNS(=O)(=O)c2cccc3cccnc23)CC1)N1CCCC1 (centres undefined)	6.3µM*	1%	-8%	u
N#C/C(=C\c1ccc(-c2ccccc2)o1)C(=O)Nn1cnnc1	16µM*	3%	-2%	52
COc1cccc(-c2cc(C(=O)N3CC4(C)CC3CC(C)(C)C4)no2)c1 (centres undefined)	-17%	-9%	13µM*	u
Cn1c(=O)c([N+](=O)[O-])c(Cl)c2ccccc21	x	-1%	18µM*	x
Nn1cnnc1N/N=C/c1ccc(Cl)c([N+](=O)[O-])c1	x	-80%	u	x
COc1ccc(NC(=O)[C@@H](NC(=O)c2ccccc2F)C(C)C)cc1S(=O)(=O)N1CCOCC1	x	-20%	5%	x
CCc1nnc(NS(=O)(=O)c2ccc(NC(=S)NC(=O)/C=C/c3ccc(OC)cc3)cc2)s1	u	-8%	2.5µM*	11
COc1cccc([C@@H]2Oc3ccc(Br)cc3C(=O)[C@H]2OC(=O)N[C@H]2CCCc3ccccc32)c1	-1%	3%	u	x
SMILES	HPGD inh	JMJD2E inh	ALDH1A1 block	PNC assembly inh
CC(C)C(OC(=O)c1cccc(S(=O)(=O)NCC(F)(F)F)c1)C(=O)NC(N)=O (centres undefined)	x	10%	-9%	x
COCCNC(=O)CSc1nc2nn(-c3ccccc3)c(=O)c-2c2n1CCCCC2	x	4%	0%	x
CC1CCN(C(=O)C2CCN(S(=O)(=O)c3cc(Cl)ccc3Cl)CC2)CC1	x	11%	x	x
Cc1ccc(S(=O)(=O)Nc2csc(C)c2C(=O)O)cc1	x	-4%	11%	x
O=C(Nc1cccc(F)c1)N1CCCC2(CCN(C(=O)c3ccco3)CC2)C1	-18%	x	u	x
CC1CC2=C(NC(=S)NC2c2ccccc2F)/C(=C/c2ccccc2F)C1 (centres undefined)	x	-12%	0.56µM*	x
Cc1ccc(N2C(=O)CC(NNC(=O)Cc3ccc(F)cc3)C2=O)cc1Cl (centres undefined)	x	-6%	x	x
CCN(CC)c1ccc(NC(=O)CN2CCN(c3ccc(F)cc3)CC2)cc1	-11%	1%	-7%	u
COCCCn1cnnc1SCC(=O)Nc1ccc(S(=O)(=O)N2CCCC2)cc1	-7%	4%	11µM*	33
COc1ccc(CC(=O)N2CCC(c3ccccc3)C2)cc1 (centres undefined)	x	6%	u	x
COCCN1C(=O)/C(=C/c2cc3c(cc2Br)OCO3)NC1=S	x	-10%	0.2µM*	x
COc1ccc(OC)c(NC(=O)CSc2ncnc3c2cnn3-c2ccccc2Cl)c1	-21%	-6%	16µM*	u
c1ccc2sc(SSc3nc4ccccc4s3)nc2c1	10µM*	x	0.25µM*	x
COC(=O)c1ccccc1NC(=O)CN1CCC(n2nnc3cc(C(F)(F)F)ccc32)CC1	-13%	2%	6%	u
Cc1onc(-c2ccccc2Cl)c1C(=O)N1CCN(c2nc3ccccc3s2)CC1	-16%	0%	14µM*	-113*
CC1CN(C(=O)/C=C/c2ccc([N+](=O)[O-])s2)CC(C)O1 (centres undefined)	x	0%	u	x
Cc1ccc(-c2nnc(OCc3cccnc3)c3ccccc23)cc1	x	u	11%	x
CC1CC(C)CN(CCCSc2ccccc2)C1 (centres undefined)	-6%	-7%	24µM*	28
O=C(NC(=S)Nc1ccc(S(=O)(=O)Nc2nccs2)cc1)c1ccc(Br)o1	x	-3%	32µM*	x
Cc1ccc(C(=O)CSc2nnc(-c3ccco3)n2Cc2ccccc2)cc1	-20%	0%	0%	-17
CN1CCN(C(=O)c2ccc(-n3cccc3)cc2)CC1	14µM*	3%	4%	u
Cc1cccc(NC(=O)CCCCCN2C(=O)c3ccccc3C2=O)n1	25µM*	11%	u	37
N#C/C(=C\c1ccc(-c2ccc([N+](=O)[O-])cc2)o1)C(=O)Nc1nc(-c2cccs2)cs1	x	1%	x	x
Nc1nc(=S)c2ncn(C3CCCC3)c2[nH]1	x	-2%	u	x
Cc1ccc(CSc2nnc(-c3ccncc3)n2CC2CCCO2)cc1 (centres undefined)	-3%	0%	1%	53
SMILES	HPGD inh	JMJD2E inh	ALDH1A1 block	PNC assembly inh
COc1ccc(C2N(c3ccccc3)CCN2c2ccccc2)cc1O	x	-30%	-5%	x
CCS(=O)(=O)Nc1ccc(C(=O)c2ccccc2)cc1	0.28µM*	2%	-10%	-23
COc1cc(/C=N\NC(=O)c2ccc(Cl)cc2)ccc1Oc1ccc([N+](=O)[O-])cn1	x	-6%	x	x
COc1ccc2[nH]c(=O)c(CNc3cccc(C)c3)cc2c1	x	0%	u	14
C=CCOC(=O)NC(c1ccc(F)c(F)c1)C(C(=O)CCl)C(=O)OC (centres undefined)	-22%	9%	10µM*	x
CNC(=O)[C@H]1O[C@@H](n2cnc3c(NCc4cccc(I)c4)ncnc32)[C@H](O)[C@@H]1O	x	x	1%	x
Cc1ccc(-c2nnc(-c3ccccc3)c(-c3ccccc3)n2)cc1	-8%	5%	u	0
Cc1ccc(CNC(=O)CS(=O)Cc2nc(-c3cccs3)oc2C)cc1 (centres undefined)	28µM*	-5%	u	-18
